Measured values taken from PubChem BioAssay (NCI).
About 83,000 compounds went through this panel and 20% of them were active in at least one assay; those are over-represented in the sample as a whole.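 Values shown are percent growth following 48 h exposure of cells in 96-well plates to a single concentration of compound; below 10 was considered active.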 Unmarked numbers belong to inactive results. Active and inactive are the calls of the source.

Legend:
Experiment in all cases: NCI-60 one-dose screen, 48 h (100 = growth as untreated, 0 = no growth, -100 = all killed)
NCI-H23 lung = conditions: 10 µM unless noted
NCI-H460 lung = conditions: 10 µM unless noted
786-0 renal = conditions: 10 µM unless noted
DU-145 prostate = conditions: 10 µM unless noted
MDA-MB-231 breast = conditions: 10 µM unless noted
SF-268 CNS = conditions: 10 µM unless noted
SF-539 CNS = conditions: 10 µM unless noted
UACC-257 melanoma = conditions: 10 µM unless noted
HCT-15 colon = conditions: 10 µM
PC-3 prostate = conditions: 10 µM unless noted
SK-MEL-5 melanoma = conditions: 10 µM unless noted
LOX IMVI melanoma = conditions: 10 µM unless noted
SK-MEL-28 melanoma = conditions: 10 µM unless noted
SN12C renal = conditions: 10 µM unless noted
NCI/ADR-RES ovarian = conditions: 10 µM unless noted
SW-620 colon = conditions: 10 µM unless noted
MCF7 breast = conditions: 10 µM unless noted
HCT-116 colon = conditions: 10 µM unless noted
HCC-2998 colon = conditions: 10 µM unless noted
KM12 colon = conditions: 10 µM unless noted

Row | SMILES | growth (NCI-H23 lung) | growth (NCI-H460 lung) | growth (786-0 renal) | growth (DU-145 prostate) | growth (MDA-MB-231 breast) | growth (SF-268 CNS) | growth (SF-539 CNS) | growth (UACC-257 melanoma) | growth (HCT-15 colon) | growth (PC-3 prostate) | growth (SK-MEL-5 melanoma) | growth (LOX IMVI melanoma) | growth (SK-MEL-28 melanoma) | growth (SN12C renal) | growth (NCI/ADR-RES ovarian) | growth (SW-620 colon) | growth (MCF7 breast) | growth (HCT-116 colon) | growth (HCC-2998 colon) | growth (KM12 colon)
1 | n1nc(-c2nonc2-c2nn[nH]n2)n[nH]1 | 102% | 109% | 99% | 103% | 105% | 122% | 115% | 100% | 106% | 102% | 104% | 103% | 106% | 102% | 104% | 107% | 101% | 106% | 106% | 118%
2 | CCC[CH2][Sn]([CH2]CCC)([CH2]CCC)[O]C(=O)c1ccc(Cl)cc1Cl | -65.5% (active) | -78% (active) | -91.7% (active) | -98% (active) | -88.2% (active) | -95.5% (active) | -91.7% (active) | -94.8% (active) | -82.9% (active) | -76.8% (active) | -96.1% (active) | -70.3% (active) |  | -83.9% (active) | -68.6% (active) | -71.7% (active) |  | -87.6% (active) | -90.9% (active) | -92.4% (active)
3 | Oc1ccc(Br)cc1CN1CCN(Cc2ccc(Cl)cc2)CC1 | 91.1% | 93.1% | 107% | 88.5% | 49.2% | 64.2% | 92.9% | 86.7% | 59.7% | 54% | -3.7% (active) | 19.7% | 88.2% | 89.6% | 82.2% | 73.1% | 34.5% | 22.2% |  | 64.9%
4 | CC[C@@]1(C2O[C@@H](C3O[C@@](O)(CC)[C@H](C)C[C@@H]3C)C[C@@H]2C)CC[C@H]([C@]2(C)CCC3(C[C@H](O)[C@@H](C)[C@@H]([C@H](C)[C@@H](OC)[C@H](C)C(=O)O)O3)O2)O1 (some centres not stated) | 16.5% |  |  | 44.9% |  | 22.4% | 12.6% | 20.7% | 11.5% |  |  |  | 29.5% | 31% | 31.1% | 11.3% |  |  |  | 20.6%
5 | Clc1ccc(SSC(Cl)(Cl)Cl)cc1 |  | 101% | 106% | 114% | 116% | 104% | 103% | 112% | 112% | 88.9% | 110% | 103% | 120% | 102% | 117% | 97.6% | 108% | 101% | 110% | 108%
6 | OC1CCCCC1N1CCC(c2ccccc2)CC1 (configuration not stated) | 100% | 109% | 93.1% | 112% | 119% | 106% | 119% | 109% | 110% | 91% | 106% | 99.4% | 103% | 109% | 99.7% | 99.3% | 94.1% | 94.5% | 93.2% | 104%
7 | CC[C@]12C=CCN3CC[C@@]4(c5ccc(OC)cc5N(C)[C@H]4[C@@](O)(C(=O)OC)[C@@H]1OC(=O)CCCN1CCN(CCCC(=O)O[C@@H]4[C@]5(CC)C=CCN6CC[C@@]7(c8ccc(OC)cc8N(C)[C@H]7[C@@]4(O)C(=O)OC)[C@@H]65)CC1)[C@@H]32 | -80.6% (active) | -80.3% (active) | -81.9% (active) | -90.6% (active) | -89.6% (active) | -82.6% (active) | -95.5% (active) | -87.6% (active) | -74.3% (active) | -80.3% (active) | -95.9% (active) | -89.1% (active) | -91.6% (active) | -81.4% (active) | -40.6% (active) | -81.9% (active) | -83.8% (active) | -84% (active) | -86.6% (active) | -73.9% (active)
8 | COc1cc(CNCCc2ccc(Cl)cc2)cc(OC)c1O | 67% | 83.3% | 78.3% | 91% | 72.2% | 73% | 68.7% | 90.2% | 54.8% | 52.9% | 72.8% | 70.7% | 69.9% | 75.5% | 44.8% | 64.1% | 63.7% | 60.9% | 83.2% | 65.7%
